Experimental data as given in ChEMBL document CHEMBL3988442, “University of Dundee, Small-Polar-MMV Screening Library” (2021).
Screen size: about 38,000 compounds; about 1,200 (3.2%) showed an effect of 50% or more. The median lay at about -58%. The sample holds strong results, similar compounds and a random draw of the others, so the mix is not that of the screen.

Each molecule was assayed on Plasmodium falciparum (assay: Calibr Malaria Delayed Death Assay SOP). Settings: concentration 4.99e-06 (unit not given; other assays of the set use mol/L).
Type: functional, organism-based
Parameters: scale not given: in the data most compounds retested in dose-response had high values
With `O=C(O)C(F)(F)F.c1cnc(NC2COC3(CCN(Cc4ccoc4)CC3)C2)nc1` (configuration not stated) the “Percent Effect” value was -27.43%.
For `CCN(CC)CCn1cnc(-c2ccccc2)c1-c1cnn(CC)c1`, the “Percent Effect” value was 18.58%.
`O=C(N[C@@H]1CN(Cc2cccc(F)c2)C[C@H]1O)c1cscn1` was tested, and the “Percent Effect” value was -187.1%.
In the case of `CCC[C@H]1CN(Cc2cc(C)no2)C[C@@H]1NC(=O)C1(COC)CCC1`, the “Percent Effect” value was -58.42%.
With `Cc1ccc2c(c1)CCC21CCN(C(=O)CN(C)C)CC1.O=C(O)C(F)(F)F` the “Percent Effect” value was 50.73%.
In the case of `COCCO[C@H]1CCN(Cc2cccnc2)[C@H]1Cc1cccnc1.O=C(O)C(F)(F)F.O=C(O)C(F)(F)F.O=C(O)C(F)(F)F`, the “Percent Effect” value was 3.1%.
With `O=C(c1cc(Cl)ccc1OC1CCN(C2CCCC2)CC1)N1CC(O)C1` the “Percent Effect” value was -105.7%.
In the case of `C=Cc1cccc(CN2C[C@@H](CN(C)CC)[C@@H](CO)C2)c1`, the “Percent Effect” value was 87.24%.
With `Nc1cccnc1N1CCC(O)CC1` the “Percent Effect” value was -81.29%.
`CCN(CC)CC1CN(Cc2ccc(C)s2)Cc2nccn2C1.O=C(O)C(F)(F)F.O=C(O)C(F)(F)F` (configuration not stated) was tested, and the “Percent Effect” value was 66.72%.
With `CN1CCCN(C[C@@H]2CN(C(=O)N3CCOCC3)C[C@@H]2CO)CC1` the “Percent Effect” value was -70.22%.
For `CC(C)NC(=O)CCN1CCCC1c1cccc2c1OCCO2` (configuration not stated), the “Percent Effect” value was 52.1%.
In the case of `CCc1cnc(N)nc1NC(C)c1cnn(C)c1` (configuration not stated), the “Percent Effect” value was -61.87%.
For `CS(=O)(=O)CCCNC1(c2ccc(Br)cc2)CCC1`, the “Percent Effect” value was 77.64%.
In the case of `CN1CCN(Cc2ccc(Cl)cc2)CC1C(=O)O` (configuration not stated), the “Percent Effect” value was -101.8%.
For `N#Cc1c(CN2CCCC2Cn2cccn2)cn2ccccc12` (configuration not stated), the “Percent Effect” value was -64.03%.
With `CC(C)(C)OC(=O)N1CCCc2ccc(NCc3ncc[nH]3)cc21` the “Percent Effect” value was 26.46%.
In the case of `CCC(NC(=O)CNC(=O)OC)c1cc(F)ccc1F` (configuration not stated), the “Percent Effect” value was -47.96%.
For `CCOc1cccc(COC(=O)c2cc(C)on2)n1`, the “Percent Effect” value was -20.94%.
For `Cc1nn(CC(=O)NCC2(C(N)=O)CCOCC2)c(C)c1Cl`, the “Percent Effect” value was -63.22%.
With `CCOc1ccc(C(=O)n2cccn2)cc1` the “Percent Effect” value was -77.79%.
`CC(C)(C)CNCC1(O)CCCN(Cc2ccccc2F)C1=O` (configuration not stated) was tested, and the “Percent Effect” value was 83.8%.
In the case of `NC(=O)c1cnc2n1CCN(C(=O)c1cccc(Cn3cccn3)c1)C2`, the “Percent Effect” value was -26.24%.
`c1ccc(OCCCNCc2cccs2)nc1` was tested, and the “Percent Effect” value was 17.97%.
`CCCNC(=O)CCC(=O)n1nc(C)c2ccccc21` was tested, and the “Percent Effect” value was -0.03666%.
For `CCCNS(=O)(=O)c1ccc2[nH]c(=O)cc(C)c2c1`, the “Percent Effect” value was -19.76%.
For `CC(C)(C(=O)NCC1CCN(Cc2cccnc2)C1)c1ccccc1` (configuration not stated), the “Percent Effect” value was 51.87%.
`COCCC(=O)N1CC2(CCN(Cc3ccncc3)CC2)C1` was tested, and the “Percent Effect” value was -37.67%.
`NC(=O)CN(C(=O)c1c[nH]c2ncccc12)C1CCCC1` was tested, and the “Percent Effect” value was -54.97%.
In the case of `COCCN1CC2(CCCN(c3ncc(Cl)cc3F)C2)CCC1=O` (configuration not stated), the “Percent Effect” value was -14.43%.
In the case of `CCn1ccnc1CNCC(c1ccc(C)s1)N1CCOCC1` (configuration not stated), the “Percent Effect” value was 52.86%.
For `COCC(O)CN1CCC(=O)N(CC(=O)C(C)(C)C)Cc2ccccc21` (configuration not stated), the “Percent Effect” value was 3.723%.
With `Cc1cc(C)nc(N(C)CCN(C)C2CCCC2)n1` the “Percent Effect” value was 27.63%.
In the case of `Cc1nnc(NC(=O)NCCCN2CCC(C(N)=O)CC2)s1`, the “Percent Effect” value was -23.13%.
For `CCC(=O)N1CCC[C@]2(C(=O)N(C)C)CN(c3ccccn3)C[C@@H]2C1.O=C(O)C(F)(F)F`, the “Percent Effect” value was -7.405%.
For `Cc1cccc(-n2nnnc2C(C)(C)Nc2ccccc2C)c1`, the “Percent Effect” value was -66.56%.
`CC(=O)N1CCN(CCNS(=O)(=O)c2cc(F)cc(F)c2)CC1` was tested, and the “Percent Effect” value was -120.9%.
`Cc1cnn(CCNCC(O)c2ccc(F)c(F)c2)c1` (configuration not stated) was tested, and the “Percent Effect” value was 43.94%.
For `Cc1ccsc1CN(CCN(C)C)C(=O)c1ccccc1C#N`, the “Percent Effect” value was 59.93%.
For `CC(=O)N1CCc2c(nc(N(C)C)nc2NCCCn2ccnc2C)C1`, the “Percent Effect” value was -154.1%.
In the case of `Cc1ccc(C(=O)N2C[C@H]3CCC[C@@]3(COc3ccccn3)C2)nc1.O=C(O)C(F)(F)F.O=C(O)C(F)(F)F`, the “Percent Effect” value was 6.864%.
With `CN1CC(C(=O)N2CCN(c3cccc(Cl)c3)C(=O)C2)NC1=O` (configuration not stated) the “Percent Effect” value was -61.36%.
With `Fc1ccccc1CN1CCCN(c2ncnc3[nH]ccc23)CC1` the “Percent Effect” value was -95.46%.
With `CN1CCCC1CCn1ccnc1-c1nc2ccccc2[nH]1` (configuration not stated) the “Percent Effect” value was 72.06%.
In the case of `Cc1cccc(NC(=O)C2CSc3ncc(C)c(=O)n3C2)n1` (configuration not stated), the “Percent Effect” value was -106.9%.
In the case of `Cn1cc(N2CC3(CCN(Cc4ccccc4)CC3)OCC2=O)cn1.O=C(O)C(F)(F)F`, the “Percent Effect” value was -75.76%.
In the case of `CCOc1ccc(CNC(=O)N2CCCC(CO)C2)cc1F` (configuration not stated), the “Percent Effect” value was -13.27%.
In the case of `CN(C)C(=O)c1nn(C)c2c1CN(Cc1ccoc1)C2`, the “Percent Effect” value was -66.64%.
With `Cc1cccc(N2CC[C@H]3[C@H](CO[C@@H]3CN(C)Cc3ccco3)C2)n1.O=C(O)C(F)(F)F.O=C(O)C(F)(F)F` the “Percent Effect” value was 3.761%.
For `CNS(=O)(=O)c1cccc(C(C)NCc2cccc(OC)c2)c1` (configuration not stated), the “Percent Effect” value was -0.2291%.
With `O=C(C1CCOC1)N1CCN(Cc2cccnc2)c2ncccc2C1` (configuration not stated) the “Percent Effect” value was -57.83%.
In the case of `CC(=O)N1CCC(C(=O)NCCc2c[nH]c3cc(C)ccc23)CC1`, the “Percent Effect” value was -74.03%.
